Experimental findings from PubChem BioAssay (NCATS) are described below.

Inconclusive results are not listed. Unmarked numbers belong to inactive results. Active and inactive are the calls of the source. Calls come from the whole dose curve; as a rule, active = well fitted curve in the direction sought with a large enough effect; inconclusive = small, poorly fitted or top-dose-only effect, or another doubt; inactive = no such curve, though single readings can be large; an effect the other way counts as inactive or inconclusive.

Assay [1] is described as follows: Primary qHTS for inhibitors of nuclear receptor binding SET domain protein 2 (NSD2) in an isogenic RCH-ACV NSD2 p.E1099K mutant (9B) (AID 1645876). (In qHTS, concentration-response curves come from the screen itself.)
Assay [2] can be described thus: Primary qHTS for inhibitors of nuclear receptor binding SET domain protein 2 (NSD2) in an RCH-ACV wild type WT cells (2C) (AID 1645877).
% is set by controls: 0 for no effect and ±100 for the full control effect.
Note: nearly all actives have a fitted effect of over 70% in size.

As to `CC1CC(=O)C2=C(O1)OC1(C)CCC3C(C)(C)C=CC(=O)C3(C)C1C2` (stereo unspecified), the Potency entry in assay [1] and in assay [2] was “inactive” throughout.

In the case of `C/C=C(/C)C(=O)O[C@H]1C=C(C)C[C@H](OC(=O)c2ccc(O)cc2)C2[C@](O)(C(C)C)CC[C@@]21C` (stereo partly specified), the Potency result in assay [1] and in assay [2] was “inactive” throughout.

With `CC(O)(CC(=O)O)CC(=O)O[C@@H]1[C@@H](O)[C@H](OCCc2ccccc2)O[C@H](CO)[C@H]1O` (stereo partly specified), the Potency entry in assay [1] and in assay [2] was “inactive” in each case.

Take `COC(=O)C1(Cc2ccc(O)cc2)OC(=O)C(OC)=C1c1ccc(O)cc1` (stereo unspecified): the Potency result in assay [1] and in assay [2] was “inactive” each time.

`CC(=O)OC[C@@]12[C@H](O)C[C@]3(C)C(=CCC4[C@@]5(C)CC[C@H](O[C@@H]6O[C@H](C(=O)O)[C@@H](O[C@@H]7O[C@H](CO)[C@@H](O)[C@H](O)[C@H]7O)[C@H](O)[C@H]6O[C@@H]6O[C@H](CO)[C@@H](O)[C@H](O)[C@H]6O)[C@](C)(CO)C5CC[C@]43C)[C@@H]1CC(C)(C)[C@@H](OC(C)=O)[C@@H]2O` (stereo partly specified): in assay [1], the activity change, negative = viability loss was 3.64% [at 9.23 µM]. Also, the outcome in assay [2] was “inactive [at 9.23 µM]”.

`C[C@]12CC[C@@H]3c4ccc(O[C@@H]5O[C@H](C(=O)O)[C@@H](O)[C@H](O)[C@H]5O)cc4CC[C@H]3[C@@H]1CCC2=O`: the Potency result in assay [1] and in assay [2] was “inactive” in each case.

For the compound `O=C(/C=C/c1ccccc1)OCC1=CC[C@@H]2C(C(=O)O)=CO[C@@H](O[C@@H]3O[C@H](CO)[C@@H](O)[C@H](O)[C@H]3O)[C@H]12`, the Potency result in assay [1] and in assay [2] was “inactive” in each case.

For `C[C@@H]1O[C@@H](O[C@H]2[C@H](O[C@H]3CO[C@@H](O[C@H]4CC[C@@]5(C)C(CC[C@]6(C)C5CC[C@]57OC[C@@]8(CC[C@](C)(CO)CC85)[C@H](O)C[C@]76C)C4(C)C)[C@H](O[C@@H]4O[C@H](CO)[C@@H](O)[C@H](O)[C@H]4O)[C@H]3O)O[C@H](CO)[C@@H](O)[C@@H]2O)[C@H](O)[C@H](O)[C@H]1O` (stereo partly specified), the outcome in assay [1] and in assay [2] was “inactive [at 9.23 µM]” in each case.
